Measured values as given in PubChem BioAssay (NCATS).
Inconclusive results are not listed. Where a call stands in place of a potency, no number is given. The source made the active and inactive calls. Unless noted, the call rests on the fitted dose curve.

Assays:
[1] = qHTS for Inhibitors of Plasmodium falciparum (CP250) proliferation (AID 504320; active means well fitted inhibition curve with a large enough effect; further: potency means the concentration at half of the fitted maximal effect)
Outline: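 Erythrocytes infected with P. falciparum line (0.3% parasitemia, 2.5% hematocrit final) incubated with compounds 72 h at 37 °C, 5% CO2; SYBR Green lysis buffer added, fluorescence read next day. Normalized to 0.29 uM artemisinin and DMSO.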

[2] = target: Atrial natriuretic peptide receptor 1 (Homo sapiens) (UniProt P16066); assay: Natriuretic polypeptide receptor (hNpr1) antagonism - Pilot CMLD screen (AID 1347052);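 further: HEK293 cells with hNpr1 stimulated by hNppA peptide at 0.1 nM; cGMP level read as GloSensor luciferase luminescence after agonist stimulation; series mostly up to about 9.2 µM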
Chain of Atrial natriuretic peptide receptor 1 (Homo sapiens) (P16066 whole entry, looked up): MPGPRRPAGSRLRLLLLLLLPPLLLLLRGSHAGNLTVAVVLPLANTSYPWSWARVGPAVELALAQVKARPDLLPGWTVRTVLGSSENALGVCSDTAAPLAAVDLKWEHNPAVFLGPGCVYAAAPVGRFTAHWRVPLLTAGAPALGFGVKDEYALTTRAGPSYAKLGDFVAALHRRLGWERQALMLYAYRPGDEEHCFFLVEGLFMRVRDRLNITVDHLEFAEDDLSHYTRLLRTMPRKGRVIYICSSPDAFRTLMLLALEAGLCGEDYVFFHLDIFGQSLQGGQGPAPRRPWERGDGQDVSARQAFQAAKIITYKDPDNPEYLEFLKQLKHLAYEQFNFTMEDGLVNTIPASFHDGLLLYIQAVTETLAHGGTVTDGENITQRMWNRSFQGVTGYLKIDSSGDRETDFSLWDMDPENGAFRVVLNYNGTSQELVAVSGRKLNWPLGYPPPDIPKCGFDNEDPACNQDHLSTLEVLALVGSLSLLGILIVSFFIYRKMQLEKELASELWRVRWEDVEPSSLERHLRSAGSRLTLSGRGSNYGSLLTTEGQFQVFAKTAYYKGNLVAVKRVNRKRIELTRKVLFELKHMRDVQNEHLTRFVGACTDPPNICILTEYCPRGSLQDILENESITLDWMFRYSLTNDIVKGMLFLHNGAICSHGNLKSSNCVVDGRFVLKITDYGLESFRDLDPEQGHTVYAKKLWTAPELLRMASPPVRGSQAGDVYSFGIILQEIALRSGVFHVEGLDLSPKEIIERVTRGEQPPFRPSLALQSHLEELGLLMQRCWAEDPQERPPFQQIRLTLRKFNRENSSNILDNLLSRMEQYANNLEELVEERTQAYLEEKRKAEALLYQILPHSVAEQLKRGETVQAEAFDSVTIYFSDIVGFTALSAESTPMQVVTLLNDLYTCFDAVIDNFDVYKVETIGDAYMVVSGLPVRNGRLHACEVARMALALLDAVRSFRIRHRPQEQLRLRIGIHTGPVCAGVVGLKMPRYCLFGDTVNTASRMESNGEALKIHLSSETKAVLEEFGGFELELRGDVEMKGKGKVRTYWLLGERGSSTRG

| Structure (SMILES) | Potency [1] | Potency [2] |
| --- | --- | --- |
| COC(=O)[C@@H]1CC[C@H](C)[C@@H](c2ccc(C)cc2)N1C(=O)c1ccc(C=NO[C@H](C)CN2CCCc3nc(C)c(C)cc32)cc1 | 1.51 µM (active) | inactive |
| COc1cccc2c1[C@H](C=Cc1ccccc1)[C@@H]([C@H](O)CN=[N+]=[N-])OC2 | inactive | inactive |
| CCC(C)CN1C(=O)NC(CCc2ccccc2)C(C(C)=O)=C1C (stereo unspecified) | inactive | inactive |
| C#CCN1C(=O)[C@]2(OC[C@@H]3Cc4ccccc4[C@@H]3C=C2C)c2ccccc21 | inactive | inactive |
| Cc1ccc(C=CC2=C[C@]3(C)C[C@]2(C)[C@H](c2ccc(C)cc2)CC3=O)cc1 | inactive | inactive |
| CCC=CC[C@@]1(C(=O)OC)C=C[C@@H](C)[C@H](c2ccccc2Br)N1C(=O)C(F)(F)F | inactive | inactive |
| COC(=O)C1=C(C)N(Cc2ccccc2)C(=NCCc2ccccn2)NC1c1cccc(F)c1 (stereo unspecified) | inactive | inactive |
| CCOC(=O)CN1C(=O)[C@]2(OC[C@@H]3Cc4ccccc4[C@H]3C=C2C)c2ccccc21 | inactive | inactive |
| COc1ccc([C@]23Cc4ccccc4[C@H](O2)C2=C(CC(C)(C)CC2=O)O3)cc1 | inactive | inactive |
| C[C@H]1CC[C@H]2C(=O)N(Cc3ccccc3)C[C@@H](O)CN2[C@H]1c1ccc(Br)cc1 | inactive | inactive |
| COC1=C[C@H](C(=O)N[C@H]2CCCC[C@H]2NC(C)=O)[C@@]2(C)Cc3ccccc3[C@@H]2CC1=O | inactive | inactive |
| O=C1N(CC2CC2)c2cccc(Br)c2[C@@]12O[C@H](COc1ccccc1)CC1=CCCC12 (stereo partly specified) | inactive | inactive |
| COc1ccc2c(c1)[C@@H](NC(=O)C(F)(F)F)C1CCCCC21c1ccccc1 (stereo partly specified) | inactive | inactive |
| COC(=O)CC=C[C@@H](C)[C@H](NC(=O)OCC(Cl)(Cl)Cl)c1ccc(-c2ccccc2)cc1 | inactive | inactive |
| O=C1CCCC2=C1[C@H]1O[C@](CCCCN3C(=O)c4ccccc4C3=O)(Cc3c1ccc1ccccc31)O2 | inactive | inactive |
| COC1=C[C@H](C(=O)NC2CCN(Cc3ccccc3)CC2)C(C)C(c2ccccc2)CC1=O (stereo partly specified) | inactive | inactive |
| Cc1cc2c(c(=O)n1Cc1ccccc1)[C@H]1O[C@](c3ccsc3)(Cc3ccccc31)O2 | inactive | inactive |
| COC(=O)C1=C(C(=O)OC)[C@@H]2N(Cc3ccccc3)c3ccccc3[C@@]23C[C@@H](CO)N=C3N1 | inactive | inactive |
